# Screens: PubChem BioAssay, National Center for Advancing Translational Sciences (NCATS)
# Only some compounds are listed: those with a hit (about 2.9% of all), similar ones and a draw of the others.
# SNCA viab count = counter-screen for SNCA expression inhibitors: cell viability; HEK-293-SNCA-luc viability, GF-AFC fluorescence, 24 h; Potency, µM (doses to about 57.1 µM), inactives show at the top dose activity change, negative = cytotoxicity, actives largely listed as cytotoxic; 150,000 compounds, 0.12% hits; AID 1671193;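 also: potency is read from the fitted curve at half-maximal effect; 0% = DMSO-treated cells and -100% = medium-only wells without cells; nearly all actives have a fitted effect of over 30% in size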
#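 HEK-293-SNCA-luc cells (1500/well) plated 24 h, then exposed 24 h to a dilution series; GF-AFC added 30 min at 37C, fluorescence 405/540 nm; normalised to medium-only and DMSO wells, Hill fit.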
# SNCA expr inh = inhibitors of alpha-synuclein (SNCA) gene expression; HEK-293 SNCA-luciferase knock-in, luminescence, 24 h; Potency, µM (doses to about 57.2 µM), for the others: top-dose activity change, negative = inhibition, usual class: inhibitors; 140,000 compounds, 0.17% hits; AID 1671194;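 also: potency is read from the fitted curve at half-maximal effect; plate controls were DMSO cells for no effect and cell-free wells for full effect; nearly all actives have a fitted effect of over 45% in size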
# KDM5B inh = blocks human KDM5B histone demethylase activity; Potency, µM (top dose mostly 57.7 µM), most hits filed as inhibitors; AID 1347165; Q9UGL1; KDM5B demethylase, FDH-coupled NADH fluorescence (FDH is formaldehyde dehydrogenase); 220,000 compounds, 2.6% hits; also: potency is read from the fitted curve at half-maximal effect; 0% is about no effect; nearly all actives have a fitted effect of over 70% in size
#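 Inhibition is measured as reduced NADH fluorescence generation from FDH coupling to formaldehyde release. Truncated KDM5BΔAP at 200 nM final acts on H3K4me3 peptide (12.5 µM in substrate mix) in pH 7.5 HEPES buffer with Tween-20, 30 min, room temperature.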
# IP6K1 inh = inhibitors of human IP6K1. IP6K1 kinase, ADP-Glo luminescence, 2 h; stronger effect = lower value. activity change, % (series mostly up to about 58 µM). AID 1645851. Q92551. 140,000 compounds, 0.81% hits; in the data active = activity change below about -25%; also: % is scaled to controls: 0 for no effect and ±100 for the full control effect
# Target sequence (Q92551 whole entry, looked up): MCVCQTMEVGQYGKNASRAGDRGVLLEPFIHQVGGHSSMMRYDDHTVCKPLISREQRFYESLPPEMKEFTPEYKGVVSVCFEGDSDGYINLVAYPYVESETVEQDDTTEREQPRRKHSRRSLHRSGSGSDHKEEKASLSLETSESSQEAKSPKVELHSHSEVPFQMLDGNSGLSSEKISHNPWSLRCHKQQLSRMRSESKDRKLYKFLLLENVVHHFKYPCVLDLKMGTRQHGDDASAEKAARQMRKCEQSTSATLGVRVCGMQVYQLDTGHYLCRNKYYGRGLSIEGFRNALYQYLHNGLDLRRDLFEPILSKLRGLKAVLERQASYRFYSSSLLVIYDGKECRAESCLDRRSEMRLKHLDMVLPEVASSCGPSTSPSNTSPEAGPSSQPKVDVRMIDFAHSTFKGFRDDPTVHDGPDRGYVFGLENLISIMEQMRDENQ
#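 ADP-Glo luminescence measures ADP made by human IP6K1 during a 2 h RT reaction with ATP/IP6 (mix at 1.3 mM/130 uM); top library doses 57.5 and 19.1 uM final.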
# * marks the source's active call; other numbers are inactive results; i = inactive; ? = inconclusive; · = no result given; ! = not confirmed by another sample; [ ] = remark or other dose. Unless noted, calls follow the shape of the dose curve; as a rule, active = well fitted curve in the direction sought with a large enough effect; inconclusive = small, poorly fitted or top-dose-only effect, or another doubt; inactive = no such curve, though single readings can be large; an effect the other way counts as inactive or inconclusive.
SMILES,SNCA viab count,SNCA expr inh,KDM5B inh,IP6K1 inh
S=C(Nc1cccc2ccccc12)N[C@H]1CO[C@H]2[C@@H]1OC[C@H]2OCc1ccccc1,-27%[87.6 µM],-19%[87.6 µM],35µM*,3
O=C(Nc1noc2ccccc12)c1ccc(Br)o1,·,·,i,·
COc1cc(OC)cc(-c2nc3ccc(-c4ccc(OC)c(OC)c4OC)cc3o2)c1,7%,-9%,25µM*,14
COC[C@@H]1CN(c2cnccn2)C[C@H]1C(=O)NCc1ccco1,16%,-18%,25µM*,12
Cc1ccc(NC(=O)COC(=O)c2cc3ccccc3[nH]2)cc1C,·,·,i,·
O=[S+]1([O-])NC2(CCN(CC3CCOCC3)CC2)COc2ccccc21,0%,-10%,79µM*,-2
Fc1ccc(-c2ccnc3ncnn23)cc1,-7%,-17%,28µM*,9
CS(=O)(=O)N[C@H]1C[C@H]2C(=O)Nc3ccc(-c4cccs4)cc3C(=O)N2C1,-10%[87.6 µM],18%[87.6 µM],40µM*,-13
Cc1cc(C)c(CNC(=O)c2nc(-c3ccc(CO)cc3)cc3c2ccn3C)c(=O)[nH]1,-21%[87.6 µM],-19%[87.6 µM],35µM*,1
Cc1cccc(N(C)c2ccc3cc(S(=O)(=O)N4CCCC4)ccc3n2)c1,6%,-7%,?,18
COC[C@@H]1CN(c2ncccn2)C[C@H]1C(=O)NCc1c(C)n[nH]c1C,-14%,25%,28µM*,0
CC(C)C(=O)N1Cc2ccccc2CC2(CCCN2Cc2ccncc2)C1 (stereo not drawn),2%,-5%,56µM*,-7
COc1ccccc1CNC(=O)[C@H]1CN(C(C)C)C[C@H]1C(=O)O,?,-17%,i,8
COc1cc(NC(=O)COc2coc(CN3CCSCC3)cc2=O)cc(OC)c1,·,·,i,·
CC(C)C1=NOC2(CCN(Cc3ccc(F)cc3)C2)C1 (stereo not drawn),-5%[87.6 µM],3%[87.6 µM],i,4
COc1ccccc1NC(=O)N(C)CCc1noc(C(=O)NCc2ccccc2)n1,·,·,i,·
C[C@@]1(C(=O)Nc2ccc(F)nc2)CCCN1c1nc(Nc2cc(C3CC3)[nH]n2)c2cccn2n1,1.9µM*!,-13%,·,-2
CC(=O)NCCNC(=O)[C@@H]1Cc2cn(Cc3c(C)noc3C)c3cccc(c23)[C@H](CC(C)C)N1,2%,1%,i,-4
CCOC(=O)c1oc2ccccc2c1COC(=O)CNC(=O)c1ccc2c(c1)OCO2,·,·,i,·
Clc1ccc2nc(-c3nc(C4CCOC4)no3)cn2c1 (stereo not drawn),-15%,119%,22µM*,13
CC(CCc1ccccc1)Nc1ncnc2c1CN(C1CCNC1)C(=O)CN2C (stereo not drawn),0%,-10%,?,-11
Cc1noc(-c2cccc(OC3CN(C(=O)c4cnn(C)c4)C3)c2)n1,-4%,1%,i,13
CN(C)C[C@@H]1CN(c2ccccn2)C[C@H]1NC(=O)NC1CCCCC1,-8%,5%,32µM*,9
COc1ccc(C(C)=O)cc1COC(=O)C1CC2CCCC(C1)C2=O (stereo not drawn),·,·,i,·
Cc1nn(-c2ccccc2)c2c1C(C)N(C1CCCN([S+](=O)([O-])c3cccc(C(F)(F)F)c3)C1)C2=O (stereo not drawn),·,·,·,-6
SMILES,SNCA viab count,SNCA expr inh,KDM5B inh,IP6K1 inh
Cc1ccsc1-c1[nH]nc2ncc(-c3ccc(F)cc3)nc12,13%[87.6 µM],15%[87.6 µM],i,13
COc1cccc(CN2CC[C@@H](CO)N(C)c3nc(C)ccc3C2)c1,-7%[87.6 µM],19%[87.6 µM],35µM*,-1
O=C(c1ccc(N2CCCC2)nc1)N1CCC(N2CCOCC2)CC1,-13%,-18%,?,1
CCN(Cc1ccncc1)C(=O)c1cc(-c2cnn(CC)c2)nc2cc(C)ccc12,-13%,3%,28µM*,2
COc1ccc(-c2cc3c(cn2)CN(Cc2ccccc2)CCN3)cc1OC,-21%[87.6 µM],102%[87.6 µM],32µM*,-13
Cn1c(=O)[nH]c(=O)c2c1nc(N1CCN(C/C=C/c3ccccc3)CC1)n2Cc1cccc(Cl)c1,·,·,i,·
CC(=O)Nc1cccc(C(=O)NCc2nc(C)cs2)c1,·,·,i,·
O=C(NC1CCN(c2cc(-c3cccs3)[nH]n2)C1)c1ccccc1Cl (stereo not drawn),?,?,14µM*,-11
O=C(c1cc(Cl)c2c(c1)OCCO2)N1CCSc2ccccc21,·,·,i,·
CC(C)(C)OCC(O)CN1CCC(=O)N(Cc2ccccc2)Cc2cc3c(cc21)OCO3 (stereo not drawn),·,·,·,6
CCOc1ccccc1C(=O)NC1CCN(c2cc(-c3ccc(OC)cc3)[nH]n2)C1 (stereo not drawn),-20%,12%,13µM*,7
Cc1nn2c(c1-c1ccccc1-c1ccccc1)N(Cc1cccc(O)c1)CCC2,?,?,28µM*,-3
Cn1cccc1/C=C(\C#N)c1ccc(F)cc1,·,·,i,·
O=C(N[C@H]1CCN2C(=O)c3cc(-c4ccsc4)ccc3NC(=O)[C@H]12)c1cccs1,-21%[87.6 µM],-7%[87.6 µM],?,-11
COc1cc(C(=O)Nc2cccc(SC)c2)cc(Br)c1O,·,·,i,·
COc1cc(OC)c(NC(=O)CSCc2cc(=O)n3cc(C)ccc3n2)cc1Cl,·,·,i,·
COc1ccc2[nH]c(C(=O)N3C[C@@H](C(N)=O)[C@H](c4n[nH]c(C)n4)C3)cc2c1,-21%,12%,28µM*,3
Cc1cc2cc(-c3c(C)noc3C)nc(NC3CC3)c2o1,3%[87.6 µM],5%[87.6 µM],i,17
C[S+](=O)([O-])c1ccc(-c2cc3c(cn2)CN(CCc2ccccc2)CCN3)cc1,-24%[87.6 µM],-2%[87.6 µM],40µM*,2
COc1ccc(-c2cc3c(=O)n(CCNC(=O)c4cccc(OC)c4OC)ccn3n2)cc1,-20%,-3%,25µM*,-5
O=C1[C@@H]2C[C@@H](CN2Cc2nccs2)Oc2ccccc2N1Cc1ccc(OC(F)(F)F)cc1,-20%,-15%,28µM*,0
Cc1noc(C)c1-c1cc2cc(CO)oc2c(-c2ccc(F)c(Cl)c2)n1,-24%[87.6 µM],-25%[87.6 µM],32µM*,-6
CCc1ccc(CNC(=O)C2CCN(c3cc(C(F)(F)F)ncn3)CC2)cc1,6%,-8%,28µM*,9
CCCC(=O)c1cc2c(cc1NC(=O)c1ccccc1F)OCCO2,-4%,14µM*,?,22
O=C(NCc1nnc2c(-c3nc(C4CC4)no3)cccn12)c1ccc(F)cc1,-7%,-11%,22µM*,3
SMILES,SNCA viab count,SNCA expr inh,KDM5B inh,IP6K1 inh
Cc1ccc(C(CC(=O)O)NC(=O)c2ccccc2C(F)(F)F)cc1 (stereo not drawn),·,·,i,·
Cc1cn2nc(C(=O)NCc3ccccc3F)cc2c(=O)[nH]1,-3%,90%,?,-5
O=C(NCc1ccccc1)C1CCN(Cc2ccccc2-c2ccccc2F)CC1,·,·,·,21
O=C(N1CCC2(CCCCO2)CC1)C1(c2ccccc2)CC1,1%,-3%,i,13
Cc1ccc(C2CCCN2C(=O)Cn2nc(C)c3ccccc3c2=O)cc1 (stereo not drawn),·,·,i,·
Cn1nc(CC(=O)Nc2ccc(Cl)c(Cl)c2)c2ccccc2c1=O,·,·,i,·
